# High-throughput results (PubChem BioAssay)
# Hits are enriched below; roughly 3.9% of the tested compounds scored in any of these assays.
# 3CLpro inhibitor: SARS-CoV 3CLpro protease inhibition. P0C6X7. recombinant SARS-CoV 3CLpro, quenched FRET peptide cleavage. inhibition, % at 6 µM. 290,000 tested, 0.14% active. AID 1706; in the data active = inhibition above about 12%
# DUSP3 inh: blocks human VHR1 dual specificity phosphatase; inhibition, % at 13.3 µM; AID 1654; recombinant VHR phosphatase, pNPP absorbance; P51452; 290,000 tested, 0.52% active; in the data active = inhibition above about 50%
# Anthrax LF prot: anthrax lethal factor protease inhibition; P15917; multiplex microsphere protease cleavage assay, LF; inhibition, % at 10 µM; 360,000 tested, 0.12% active; AID 588501; also: plate controls were buffer without enzyme for full effect and enzyme alone for no effect
# Target sequence (P15917 whole entry, looked up): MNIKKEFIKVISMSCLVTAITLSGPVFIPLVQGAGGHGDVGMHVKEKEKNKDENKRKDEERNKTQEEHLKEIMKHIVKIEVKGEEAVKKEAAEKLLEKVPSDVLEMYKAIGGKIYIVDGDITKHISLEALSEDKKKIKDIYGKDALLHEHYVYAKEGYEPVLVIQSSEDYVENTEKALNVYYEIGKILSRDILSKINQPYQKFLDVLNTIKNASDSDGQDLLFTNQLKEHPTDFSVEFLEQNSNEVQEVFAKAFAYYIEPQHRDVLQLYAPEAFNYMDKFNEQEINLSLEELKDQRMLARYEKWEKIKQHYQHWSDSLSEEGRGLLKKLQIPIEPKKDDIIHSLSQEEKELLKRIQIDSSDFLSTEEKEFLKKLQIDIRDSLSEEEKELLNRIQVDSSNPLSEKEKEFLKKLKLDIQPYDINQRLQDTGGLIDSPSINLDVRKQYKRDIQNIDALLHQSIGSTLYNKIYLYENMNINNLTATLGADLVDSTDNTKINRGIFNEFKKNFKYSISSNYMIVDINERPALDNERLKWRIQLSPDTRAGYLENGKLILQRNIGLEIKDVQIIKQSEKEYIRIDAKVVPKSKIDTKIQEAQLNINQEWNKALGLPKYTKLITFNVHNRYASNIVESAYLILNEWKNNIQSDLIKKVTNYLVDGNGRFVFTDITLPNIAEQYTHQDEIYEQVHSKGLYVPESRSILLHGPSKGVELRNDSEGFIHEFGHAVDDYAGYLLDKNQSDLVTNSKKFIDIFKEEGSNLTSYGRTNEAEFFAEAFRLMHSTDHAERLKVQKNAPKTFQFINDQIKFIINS
# BoNT A protease: blocks Botulinum neurotoxin A light chain protease. inhibition, % at 10 µM. 360,000 tested, 0.17% active. multiplex microsphere protease substrate cleavage, flow cytometry; also: plate controls were buffer without enzyme for full effect and enzyme alone for no effect
# BoNT-F LC inh: BoNT F light chain protease inhibition | AID 588497 | Multiplex microsphere protease cleavage assay, flow cytometry | inhibition, % at 10 µM | 360,000 tested, 0.22% active; in the data active = inhibition above about 35%, passing the limit was not always enough; inconclusive = no clear call, values can overlap the other calls; also: plate controls were buffer without enzyme for full effect and enzyme alone for no effect
# Bead autofluor: counter-screen for toxin protease inhibitors: compound fluorescence; compound autofluorescence counterscreen, microsphere flow cytometry; hits give high values; fluorescence intensity (test concentration not listed); 360,000 tested, 3.1% active; in the data active = fluorescence intensity above about 16000; inconclusive = no clear call, values can overlap the other calls
# * marks the source's active call; other numbers are inactive results; ? = inconclusive; · = no result given. Rule as the data show it, unless noted: active = inhibition above about 30%; inconclusive = no clear call, values can overlap the other calls; inactive = below that.
SMILES,3CLpro inhibitor,DUSP3 inh,Anthrax LF prot,BoNT A protease,BoNT-F LC inh,Bead autofluor
CCN(CC)S(=O)(=O)c1ccc(S(=O)(=O)N(CC(=O)Nc2ccccc2)CC2CCCO2)cc1 (stereo not given),6,·,0,-4,-5,17027*
CN(C)C(=O)CSc1nnc(C23CC4CC(CC(C4)C2)C3)o1,-2,0,-12,?,-1,22684*
CCOC(=O)Cc1csc(NC(=O)c2csc(C)c2)n1,-1,-1,1,-1,-1,20408*
COc1ccc(Cn2c(=S)[nH]c3cc(OC)c(OC)cc3c2=O)cc1,-1,-1,-2,0,3,3250
O=C(c1cc(COc2ccc3ncccc3c2)on1)N1CCCC(O)C1 (stereo not given),6,39,-11,0,-3,4519
CS(=O)(=O)c1ccc(-n2nnc3ccccc32)c([N+](=O)[O-])c1,-2,34,-1,0,1,6056
CCn1cc(C(=O)OCC(=O)Nc2c(C)n(C)n(-c3ccccc3)c2=O)c(=O)c2ccc(C)nc21,-1,12,-1,0,2,23317*
CCOC(=O)C1=C(C)NC2=C(C(=O)CC(C)(C)C2)C1c1ccc(O)c(OCC)c1 (stereo not given),0,-2,-1,1,4,4278
COc1ccc(CCNC(=S)NC(=O)c2ccccc2)cc1OC,1,22,0,-1,0,23568*
COc1ccc(N2CCN(C(=O)CSc3nnc(C4CC4)n3C3CC3)CC2)cc1,·,·,-6,0,0,2867
CC(=NCc1cccnc1)c1c(O)n(C2CCCCC2)c(=O)[nH]c1=O,-1,-6,-2,?,-1,22369*
Oc1ccc(CN2CCCCC2)c2cccnc12,1,4,-2,-2,-24,9628
CCCn1ncc(CN2CCN(Cc3ccsc3)C(CCO)C2)c1C (stereo not given),-1,5,-5,1,-5,4609
CN1c2ccccc2Sc2cc(N)ccc21,4,55*,-12,1,-108,2223
CC(OC(=O)c1nc(Cl)ccc1Cl)C(=O)Nc1ccc2c(c1)OCCO2 (stereo not given),·,·,1,0,-3,6284
Cc1ccc(Nc2nc(N)c([N+](=O)[O-])c(N3CCC(C)CC3)n2)cc1C,-1,-7,-5,0,-8,2673
Cc1cccc(OCCCn2ccnc2)c1,3,-13,-2,?,-2,21296*
O=C(NCc1ccc(F)cc1)C1CCN(C(=O)NCc2ccccc2)CC1,-4,5,-6,-1,-6,6142
Cc1nn(Cc2ccc(C(=O)N3N=C(C(F)F)CC3(O)C(F)F)o2)c(C)c1[N+](=O)[O-] (stereo not given),1,-2,1,0,3,2100
O=C(CSc1nc2scc(-c3ccco3)c2c(=O)n1-c1ccccc1)N1CCOCC1,6,6,-1,-2,-3,21589*
CSc1ncccc1C(=O)Nc1ccccc1N1CCOCC1,·,·,0,-1,-4,9178
CCC(C)NC(=O)CSc1nc2ccsc2c(=O)n1-c1ccc(OC)cc1 (stereo not given),-4,-1,-3,1,14,4915
O=C(Nc1ccc2c(c1)C(=O)N(CC1CCCO1)C2=O)c1ccc(Cl)c(Cl)c1 (stereo not given),2,10,0,?,3,22241*
CCCN(CCC)C(=O)C1CCN(c2cc(C)nc3c(-c4ccc(OC)c(OC)c4)c(C)nn23)CC1,-4,3,5,0,-12,5335
COc1cccc(OCCn2ccnc2)c1,-4,18,-3,0,0,23533*
SMILES,3CLpro inhibitor,DUSP3 inh,Anthrax LF prot,BoNT A protease,BoNT-F LC inh,Bead autofluor
O=C(O)CCCN1C(=O)/C(=C\c2ccc(-c3nc4ccccc4s3)o2)SC1=S,6,26,28,41*,6,4325
CN1CCN(Cc2cccc(Oc3ccccc3)c2)CC1,3,2,-4,1,5,9643
COc1ccc2nc(SCC(=O)Nc3ccccc3C)[nH]c2c1,0,21,0,0,0,20993*
O=C(CN(C(=O)Cn1nnc(-c2ccccc2F)n1)c1cccc2c1CCCC2)NCc1ccccc1,3,5,-12,?,?,?
COc1cccc(CNCCNC(=O)c2nonc2N)c1,2,14,-3,-5,-9,24154*
CC1(C)Cc2nc3sc4c(=O)n(CC(=O)NCc5ccccc5)cnc4c3cc2CO1,6,23,0,-1,-3,16709*
Cc1csc(N2C(=O)C3C4CCC(O4)C3C2=O)n1 (stereo not given),·,·,1,-1,3,4065
COc1cc(CNc2ccc(C)c(C)c2)cc(OC)c1OC,-2,8,-6,-4,-9,17356*
O=C(NCc1ccccc1Cl)c1ccc(Cn2cc(C(F)(F)F)ccc2=O)cc1,-2,35,-1,-3,-6,17060*
O=C(O)/C=C\C(=O)Nc1ccc(N2CCN(c3cccc(Cl)c3)CC2)cc1,-1,57*,-6,0,-22,3883
NS(=O)(=O)c1ccc(CCNC(=O)C2CCCCN2S(=O)(=O)c2ccccc2)cc1 (stereo not given),1,15,-17,2,0,21340*
Cc1cccc(-c2cnc(C(O)c3ccc(-c4ccccc4)cc3)[nH]2)c1 (stereo not given),·,·,-11,0,-8,3887
COc1ccc(C2CC(C(F)(F)F)n3nc(C(=O)NCCN4CCOCC4)cc3N2)cc1 (stereo not given),-2,-4,-2,-1,-4,17087*
CCOC(=O)C1=C(Cn2cnc3ccccc32)NC(=O)NC1c1ccc(OC)cc1 (stereo not given),7,29,2,-1,-1,16933*
COCCn1c(SCC#N)nnc1-c1ccccc1O,-4,14,-6,-3,-6,20776*
Nc1nc(SCc2ccccc2)sc1C(=O)N1CCCCC1,·,·,-6,-1,-6,2819
CC(C)COC(=O)Nc1nnc(SCc2ccccc2F)s1,7,-4,4,2,6,22547*
O=C(c1cnn2c(C(F)F)cc(-c3ccccc3)nc12)N1CCSCC1,0,18,-21,0,-7,?
Cc1ccc(-c2cc(C(=O)NCc3cccnc3)no2)cc1,1,-8,-11,9,10,17516*
O=S(Cc1ccc(Br)cc1)Cc1nnc(SCc2c(Cl)cccc2Cl)n1-c1ccccc1 (stereo not given),5,8,-2,0,-1,11794
Cc1c(Cl)cccc1NC(=O)Cn1cccc1,0,19,-3,1,-3,23242*
C[C@H]1CCC[C@@H](O)CCC/C=C/c2cc(O)cc(O)c2C(=O)O1,0,24,-4,-3,-4,20416*
COCCN(C(=O)COC(=O)c1cc(C)n(-c2ccccc2)c1C)c1c(N)n(Cc2ccccc2)c(=O)[nH]c1=O,·,·,?,60*,-9,6533
CCCNC(=S)Nc1ccc2nc(-c3ccccn3)c(-c3ccccn3)nc2c1,-1,23,8,?,-1,21151*
CC(=O)c1cccc(NS(=O)(=O)c2ccc3c(c2)oc(=O)n3C)c1,-7,-20,2,-3,-8,11967
